Results from the supplement of paper PMC13380429.
Counter-ions that a name gives are not always drawn.

System: Vero E6 infected with SARS-CoV-2
Assay: inhibition of SARS-CoV-2 cytopathic effect; higher = more antiviral protection, active = above 15
Settings: 100 nM; 48 h

**Q.** For `CC(=O)N(c1onc(C)c1C)S(=O)(=O)c1ccc(N)cc1` [sulfisoxazole-acetyl], which “inhibition of SARS-CoV-2 cytopathic effect” value (“inhibition” for short) is on record?
**A.** Its value is -3.58% (inactive).

**Q.** For `CCN(CC)CCCCN1c2ccccc2Oc2ccc(Cl)cc21`, which “inhibition” value is on record?
**A.** Its value is -2.29% (inactive).

**Q.** Which “inhibition” value does the source give for `COC1=C2C[C@@H](C)C[C@H](OC)[C@H](O)[C@@H](C)/C=C(\C)[C@H](OC(N)=O)[C@@H](OC)/C=C\C=C(/C)C(=O)NC(=CC1=O)C2=O` [geldanamycin] here?
**A.** Its value is 0.35% (inactive).

**Q.** Which “inhibition” value does the source give for `CO/N=C(\C(=O)N[C@@H]1C(=O)N2C(C(=O)O)=C(Cn3ccc(=N)n3CCO)CS[C@H]12)c1csc(N)n1` [Cefoselis sulfate] here?
**A.** Its value is -1.18% (inactive).

**Q.** Which “inhibition” value does the source give for `COc1cc2c(cc1OC)-c1c/c(=N\c3c(C)cc(C)cc3C)n(C)c(=O)n1CC2` [trequinsin] here?
**A.** Its value is -0.55% (inactive).

**Q.** How did the “inhibition” value turn out when `N[C@@H]1CCCN(c2c(/C=C3\SC(=O)NC3=O)cccc2-c2ccccc2)C1` was run?
**A.** The value was -1.57% (inactive).

**Q.** For `COc1ccc(N2CCOCC2)c2sc(NC(=O)N3CCC(C)(O)CC3)nc12` [tozadenant], which “inhibition” value is on record?
**A.** The value was -0.04% (inactive).

**Q.** For `CC(C)n1nccc1-c1ncccc1COc1cccc(O)c1C=O` [voxelotor], which “inhibition” value is on record?
**A.** The value was -0.23% (inactive).

**Q.** With `CCN(CC)CCOc1ccc(Nc2ncc3cc(-c4c(Cl)cccc4Cl)c(=O)n(C)c3n2)cc1` as the compound, how does the “inhibition” value read?
**A.** The value was -2.93% (inactive).

**Q.** `O=C(c1ccc(CN2CCOCC2)cc1)N1CCN(C2CC2)CC1` [bavisant] was tested. Which “inhibition” value did it give?
**A.** The value was -1.82% (inactive).

**Q.** `Cc1cc2nc3c(=O)[nH]c(=O)nc-3n(C[C@H](O)[C@H](O)[C@H](O)COP(=O)(O)O)c2cc1C` [riboflavin-5-phosphate-sodium] was tested. Which “inhibition” value did it give?
**A.** Its value is -0.48% (inactive).

**Q.** `COc1nc(N)nc2c1ncn2[C@@H]1O[C@H](CO)[C@@H](O)[C@@H]1O` [nelarabine] was tested. Which “inhibition” value did it give?
**A.** Its value is -0.71% (inactive).

**Q.** Which “inhibition” value does the source give for `O=C(c1ccc2nccnc2c1)N1CCCCC1` [ampalex] here?
**A.** The value was 0.65% (inactive).

**Q.** For `CCCCNc1ncc2c(-c3ccc(CN4CCN(C)CC4)cc3)cn([C@H]3CC[C@H](O)CC3)c2n1`, which “inhibition” value is on record?
**A.** Its value is -0.22% (inactive).

**Q.** With `CCN(CC)CCNC(=O)c1ccccc1I` as the compound, how does the “inhibition” value read?
**A.** Its value is 2.44% (inactive).

**Q.** For `CCCN(CCC)S(=O)(=O)c1ccc(C(=O)O)cc1` [probenecid], which “inhibition” value is on record?
**A.** The value was -2.27% (inactive).

**Q.** With `Clc1ccc(C2=CCC[C@H]3CC[C@@H]2N3)cn1` as the compound, how does the “inhibition” value read?
**A.** Its value is -0.54% (inactive).

**Q.** `O=C(CCc1ccc(O)cc1)c1c(O)cc(O)cc1O[C@@H]1O[C@H](CO)[C@@H](O)[C@H](O)[C@H]1O` [phlorizin] was tested. Which “inhibition” value did it give?
**A.** Its value is -10.3% (inactive).

**Q.** `CCCCCCCCCCCCCC(=O)[O-].CCCCCCCCCCCCCC(=O)[O-].N[C@@H]1CCCC[C@H]1N.[Pt+2]` [miriplatin] was tested. Which “inhibition” value did it give?
**A.** Its value is 0.5% (inactive).

**Q.** With `O=C(NO)c1cnc(N2CCN(S(=O)(=O)c3ccc4ccccc4c3)CC2)nc1` as the compound, how does the “inhibition” value read?
**A.** Its value is 2.04% (inactive).

**Q.** `CO/N=C(\C(=O)N[C@@H]1C(=O)N2C(C(=O)O)=C(CSc3nc(=O)c(O)nn3C)CS[C@H]12)c1csc(N)n1` [ceftriaxone] was tested. Which “inhibition” value did it give?
**A.** The value was 1.41% (inactive).

**Q.** Which “inhibition” value does the source give for `C=CC(=O)Nc1cccc(Oc2nc(Nc3ccc(N4CCN(C)CC4)cc3)nc3ccsc23)c1` [olmutinib] here?
**A.** Its value is 11.6% (inactive).

**Q.** `CN1[C@@H]2CC[C@H]1C[C@@H](OC(=O)c1c[nH]c3ccccc13)C2` [tropisetron] was tested. Which “inhibition” value did it give?
**A.** Its value is 1.21% (inactive).

**Q.** `C#C[C@]1(OC(C)=O)CC[C@H]2[C@@H]3CCC4=C[C@@H](OC(C)=O)CC[C@@H]4[C@H]3CC[C@@]21C` [ethynodiol-diacetate] was tested. Which “inhibition” value did it give?
**A.** The value was 2.52% (inactive).

**Q.** How did the “inhibition” value turn out when `COC(=O)[C@H](NC(=O)c1cc(-c2ccccc2)nc2ccccc12)c1ccccc1` was run?
**A.** Its value is 0.38% (inactive).

**Q.** Which “inhibition” value does the source give for `CN(C)[C@@H]1C(O)=C(C(N)=O)C(=O)[C@@]2(O)C(O)=C3C(=O)c4c(O)ccc(Cl)c4[C@@H](O)[C@H]3C[C@@H]12` [demeclocycline] here?
**A.** The value was 0.96% (inactive).

**Q.** Which “inhibition” value does the source give for `CC1=C(CC(=O)O)c2cc(F)ccc2/C1=C\c1ccc([S+](C)[O-])cc1` (stereo not given) [sulindac] here?
**A.** The value was -1.46% (inactive).

**Q.** Which “inhibition” value does the source give for `CN1c2c([nH]c(N)nc2=O)NC[C@@H]1CNc1ccc(C(=O)N[C@@H](CCC(=O)O)C(=O)O)cc1` [metafolin] here?
**A.** The value was 1.95% (inactive).

**Q.** With `O=C(Oc1cccc2cccnc12)c1ccccc1` [benzoxiquine] as the compound, how does the “inhibition” value read?
**A.** The value was -0.45% (inactive).

**Q.** With `O=C(O)/C=C/CO` [trans-4-hydroxycrotonic-acid] as the compound, how does the “inhibition” value read?
**A.** Its value is 1.39% (inactive).

**Q.** Which “inhibition” value does the source give for `CC1(COc2ccc(CC3SC(=O)NC3=O)cc2)CCCCC1` (stereo not given) [ciglitazone] here?
**A.** Its value is -1.82% (inactive).

**Q.** `O=C(Nc1ccc(Oc2ccc(Cl)cn2)c(Cl)c1)c1ccccn1` was tested. Which “inhibition” value did it give?
**A.** The value was 1.75% (inactive).

**Q.** Which “inhibition” value does the source give for `Nc1ncnc2c1ncn2[C@@H]1O[C@H](COP(=O)(O)OP(=O)(O)OP(=O)(O)OP(=O)(O)OC[C@H]2O[C@@H](n3cnc4c(N)ncnc43)[C@H](O)[C@@H]2O)[C@@H](O)[C@H]1O` [diadenosine-tetraphosphate] here?
**A.** Its value is 0.34% (inactive).

**Q.** For `CCc1ccc(/C=C2/SC(=S)NC2=O)cc1`, which “inhibition” value is on record?
**A.** The value was -4.03% (inactive).

**Q.** For `NS(=O)(=O)c1ccc(C(=O)O)cc1` [carzenide], which “inhibition” value is on record?
**A.** Its value is 0.05% (inactive).

**Q.** `CN1C[C@@H]2C[C@H]1CN2c1cc2c(cc1F)c(=O)c(C(=O)O)cn2C1CC1` [danofloxacin] was tested. Which “inhibition” value did it give?
**A.** Its value is 0.43% (inactive).

**Q.** With `NNc1nncc2ccccc12` [hydralazine] as the compound, how does the “inhibition” value read?
**A.** The value was -1.28% (inactive).

**Q.** How did the “inhibition” value turn out when `COc1cccc(OC)c1OCCNC[C@H]1COc2ccccc2O1` was run?
**A.** Its value is 0.45% (inactive).

**Q.** For `COc1cc2c(cc1OC)-c1cc3ccc(OC)c(OC)c3c[n+]1CC2` [palmatine-chloride], which “inhibition” value is on record?
**A.** Its value is -0.15% (inactive).

**Q.** `CC(=O)OCC1=C(C(=O)O)N2C(=O)[C@@H](NC(=O)CSc3ccncc3)[C@H]2SC1` [cephapirin] was tested. Which “inhibition” value did it give?
**A.** Its value is 6.28% (inactive).
